The panel holds about 83,000 compounds, 20% with a hit somewhere; the sample as a whole holds those more often.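 A percent growth of 40 corresponds to 60% growth inhibition; 0 means no net growth; -100 means all cells died. Active threshold: below 10.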 Values without a mark were called inactive. Activity calls are given as the source filed them.
What follows are compounds tested on NCI-H460 lung (assay: NCI-60 one-dose screen, 48 h (100 = growth as untreated, 0 = no growth, -100 = all killed)). Conditions: 10 µM unless noted.

Row | SMILES | growth
1 | Cc1csc(/N=C(N)/N=C(\N)c2cccc(C#N)c2)n1 | 64.8%
2 | Clc1ccc(CSc2nnc(-c3ccc(Cl)cc3)n2-c2ccccc2)cc1 | 85.8%
3 | C#Cc1nc(C(=O)NCCCCCCC(=O)NO)cs1 | 16%
4 | CCCNNC(=O)c1ccc(-c2ccc(NC(=O)CCCCCCC(=O)N[C@H](C(=O)N3C[C@H](O)C[C@H]3C(=O)N[C@@H](C)c3ccc(-c4scnc4C)cc3)C(C)(C)C)cc2)cc1 | 31.8%
5 | CN1CCN(c2ccc(Nc3nc(NCCNC(=O)c4ccccc4)c4sccc4n3)cc2)CC1 | 74%
6 | COc1cc2c3c(cc4c5c(ccc4c3c1OC)OCO5)N(CCN(C)C)C2=O | -20.5% (active)
7 | N#Cc1c(-c2cccs2)cc(-c2cnccn2)nc1SCC(=O)N/N=C/c1ccc(Cl)cc1 | 103%
8 | COC(=O)c1cccc(NC2=CC(=O)C(C)=C(C)C2=O)c1 | 104%
9 | C#Cc1nc(/C=C/CCCCCCC(=O)NO)cs1 | 51.8%
10 | CC(=O)Nc1nc(C)c(-c2csc(Nc3ccccc3)n2)s1 | 21.8%
11 | CC1=C(C)C(=O)C(Nc2ccc3c(c2)OCO3)=C(Br)C1=O | 100%
12 | N#Cc1cccc(-c2cc(-c3ccc4c(c3)OCCO4)[nH]n2)c1 | 15%
13 | COc1ccc2c(c1)c(-c1nc(N)nnc1-c1c[nH]c3ccccc13)cn2C | 14.2%
14 | CC1(C)CC[C@]23CC[C@]4(C)[C@H](CC[C@@H]5[C@@]6(C)CC[C@H](N)C(C)(C)[C@@H]6CC[C@]54C)[C@H]2[C@H]1OC3 | -34.8% (active)
15 | Fc1cccc(Cl)c1/C=N/Nc1nc(N/N=C/c2c(F)cccc2Cl)nc(N2CCCCC2)n1 | 19.9%
16 | Cc1ccccc1N1CCN(C2=C(Cl)C(=O)c3ncccc3C2=O)CC1 | 53.1%

Row | SMILES | growth
17 | CC(=O)OC[C@@]12Oc3c(cccc3-c3ccc(O)c4c3O[C@]3(COC(C)=O)C(=C4O)C(=O)C[C@H](C)[C@@H]3OC(C)=O)C(O)=C1C(=O)C[C@H](C)[C@@H]2OC(C)=O | 10.3%
18 | COc1ccc(CC(C)=C(c2ccc(OCCN3CCCC3)cc2)c2ccc(OCCN3CCCC3)cc2)cc1 | -62.3% (active)
19 | CNC(=O)c1cc(N2CCc3cc(NC(=O)Nc4ccc(N5CCOCC5)c(C(F)(F)F)c4)ccc32)ccn1 | 9.77% (active)
20 | CN(C)CC(=O)Nc1nc(-c2cccc(NS(=O)(=O)c3cccc4c(N(C)C)cccc34)c2)cs1 | 92.4%
21 | NCCNC(=O)c1cccc(COc2ccccc2NC(=O)c2cc(Cl)c(Cl)[nH]2)c1 | 104%
22 | COc1cccc2c1C=CC1(O2)Oc2cccc(OC)c2C=C1C (configuration not stated) | 7.1% (active)
23 | COc1ccc(-c2c(C(N)=O)c(N)n(Cc3nc4ccccc4[nH]3)c(=O)c2C#N)c(OC)c1 | 105%
24 | NC1C2CCC1CN(c1cnc(C(=O)Nc3cc(F)cc4cccnc34)cn1)C2 (configuration not stated) | 68.1%
25 | COc1ccc2c(c1)c(-c1nnc(N)nc1-c1c[nH]c3ccc(F)cc13)cn2C | 15.1%
26 | COc1ccc([C@H]2C(=O)N(c3cc(OC)c(OC)c(OC)c3)[C@@H]2c2ccc(OC)c(O)c2)cc1 | 4.38% (active)
27 | CCOC(=O)c1cnc2c(-c3ccc(Cl)c(Cl)c3)cnn2c1 | 99.7%
28 | Oc1[nH]c2ccc(Cl)cc2c1N=Nc1nc(N=Nc2c(O)[nH]c3ccc(Cl)cc23)nc(N2CCOCC2)n1 | 88.2%
29 | CCC1=Cc2c(OC)cccc2OC12C=Cc1c(OC)cccc1O2 (configuration not stated) | 7.72% (active)
30 | CCCC/C(=C\c1ccc(O)c(O)c1)C(=O)NC(Cc1ccccc1)C(=O)C(=O)NCCc1ccc(OC)cc1 (configuration not stated) | 102%
31 | CC/C(=C(/c1ccc(Cl)cc1)c1ccc(OCCN)cc1)c1ccccc1 | 60.2%
32 | Cc1ccc(S(=O)(=O)c2nc(-c3ccc(F)cc3)oc2S(C)(=O)=O)cc1 | 101%

From PubChem BioAssay (NCI)
